MK inhibit: blocks S. pneumoniae mevalonate kinase | AID 555 | inhibition, % at 10 µM | 0.48% of 65,000 active | purified MK, PK/LDH-coupled NADH absorbance 340 nm;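 active = ranked among the strongest by inhibition in the single 10 µM screen, a fixed top-ranked set picked for dose follow-up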
Abs 340nm: compound absorbs light at 340 nm; compound absorbance at 340 nm, fold over control; AID 708; 65,000 tested, under 10 active; fold change at 10 µM;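 active = at 10 µM dose, initial 340 nm absorbance at least 2 fold that of control wells; inactive = change under 2 fold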;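 also: initial absorbance extrapolated from kinetic A340 decline of NADH oxidation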
Spn PMK inh: inhibitors of Streptococcus pneumoniae phosphomevalonate kinase; AID 539; 0.49% of 65,000 active; purified PMK, PK/LDH-coupled NADH absorbance 340 nm; inhibition, % at 10 µM;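 active = top-ranked compounds by inhibition in the single 10 µM screen, taking a fixed number of the strongest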;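 also: 0% = full reaction with DMSO carrier and 100% = background rate without enzyme reaction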
NADH enzymes: inhibition of NAD/NADH coupling enzymes, library profiling; 0.02% of 65,000 active; IC50, µM (highest dose often 10 µM), for inactives: at the highest dose inhibition; coupled PK/LDH NADH assays, four targets; AID 774;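 active = single-dose screening hits from any of four coupled enzyme assays that gave an IC50 when retested across doses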;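 also: the DPM-DC format reads NADH fluorescence rather than 340 nm absorbance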
DPM-DC inhibit: S. pneumoniae DPM-DC inhibition | calls only at 10 µM | 0.49% of 65,000 active | purified DPM-DC, PK/LDH coupled NADH fluorescence;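 active = the 320 compounds with the highest percent inhibition in the single-dose primary screen, excluding strongly autofluorescent ones, cut at about 32% in these data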;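 also: kinetic rate of NADH fluorescence loss reporting ADP formed by the decarboxylase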
Fluor 339 460: intrinsic fluorescence of library compounds, ex339/em460 – biochemical, MLSMR library, data from DPM-DC assay, artefact control, profiling panel; AID 709; compound autofluorescence, ex339/em460 nm, NADH buffer; active compounds read high; 1 = no-compound wells, NADH background; 5.5% of 65,000 active; fluorescence fold increase at 10 µM;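 active = at 10 µM, mean starting fluorescence two-fold or more over control wells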;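 also: signal is the first read of a kinetic run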
Starred values were filed as active, the others as inactive; i = inactive; · = not tested or not shown; ! = repeats disagree. An excerpt weighted towards active compounds, which were near 6.3% of everything screened.

SMILES | MK inhibit | Abs 340nm | Spn PMK inh | NADH enzymes | DPM-DC inhibit | Fluor 339 460
CC(C)CCN(C)C1CCN(C(=O)Nc2c(F)cccc2F)CC1 | 3 | 1.1 | 0 | 1% | i | 1.1
O=C(CNC(=O)c1cccs1)NCCN1CCN(c2ccccc2F)CC1 | 8 | 0.96 | 25* | 5% | i | 1
CCOC(=O)C(CCc1nnc(N)s1)C(=O)OCC | 3 | 1 | 30* | 5% | i | 1.1
c1cc(-c2nnc(-c3ccncc3)o2)ccn1 | 7 | 1 | 0 | 2% | i | 1.1
Cc1cc(Nc2ccc(C)c(Br)c2)n2nc(C)nc2n1 | 18 | 1 | 12 | 10% | i | 1
CCS(=O)(=O)N1CCN(C2CCC(C)CC2)CC1 (configuration not stated) | 61* | 1 | 17 | 26% | i | 1.1
O=C(CC(=O)N1CCN(c2ccccn2)CC1)Nc1ccc2nc3n(c(=O)c2c1)CCCCC3 | 3 | 1.1 | 9 | 6% | i | 1.1
O=C(CN1C2=NCCN2c2ccccc21)C12CC3CC(CC(C3)C1)C2 | 7 | 1 | 5 | 4% | i | 1.1
CC(C)OC(=O)CCc1nc2ccccc2[nH]c1=O | 2 | 1.1 | 6 | 3% | i | 2*
COc1ccccc1-c1cc(C2CC2)nc(N)c1C#N | 6 | 1.1 | 7 | 7% | · | 2.1*
O=C(CSc1nc2nc(-c3cccs3)cc(C(F)(F)F)c2c(=O)[nH]1)NCc1ccco1 | 12 | 1.1 | 11 | 12% | · | 4.9*
C=CCn1c(=N)c(C(=O)NCCCOC)cc2c(=O)n3cc(C)ccc3nc21 | 0 | 1 | 9 | 5% | · | 3.8*
CCOC(=O)C1=C(C)NC(=O)C(C(N)=O)C1c1ccccc1 (configuration not stated) | 9 | 0.98 | 4 | 5% | i | 1.1
CCOC(=O)c1cn2c3c(c(F)c(F)c(F)c3c1=O)SC(N1CCCC1)=N2 | 4 | 1.1 | 4 | 4% | i | 2.7*
CCOc1cc(C(=O)NCc2nnc(SCC(=O)OC)n2C)cc(OCC)c1OCC | 0 | 1 | 12* | 12% | i | 1
Cc1cccc(C)c1N1C(=O)c2ccccc2C1=O | 0 | 1 | 5 | 2% | i | 1.1
Cc1ccc(S(=O)(=O)Nc2cc(C(=O)NCCN3CCCC3)ccc2N2CCCCC2)cc1 | 10 | 1 | 15 | 8% | i | 1.4
Cc1ccc(N=c2oc3cc(O)ccc3cc2C(N)=O)cc1 | 6 | 1.1 | 1 | 2% | i | 2.2*
CCc1c(C)c2ccc(OCC(=O)N(C)C)c(C)c2oc1=O | 13 | 1.1 | 6 | 10% | · | 3.5*
c1ccc(Cn2nnc3c(N4CCc5ccccc54)ncnc32)cc1 | 3 | 1 | 7 | 5% | · | 4.3*
Cc1ccc2[nH]c(=O)c(C(c3nnnn3CC3CCCO3)N3CCCc4ccccc43)cc2c1 (configuration not stated) | 6 | 1 | 3 | 3% | i | 1.1
FC(F)C(F)(F)C(F)(F)C(F)(F)c1cc(-c2ccccc2)n[nH]1 | 2 | 1 | 0 | 1% | i | 1
O=c1[nH]c(Nc2ccccc2)cc2ccccc12 | 2 | 1 | 10 | 8% | · | 3.4*
CCN(CCNC(=O)c1cc(C)nn1-c1ccccc1)c1ccccc1 | 10 | 1 | 0 | 3% | i | 1.1
Cn1cnc2c1c(=O)[nH]c(=O)n2C | 1 | 1 | 0 | 0% | i | 1
SMILES | MK inhibit | Abs 340nm | Spn PMK inh | NADH enzymes | DPM-DC inhibit | Fluor 339 460
CN1CCN(Cc2nc3c(c(=O)n(C)c(=O)n3C)n2CCc2ccccc2)CC1 | 8 | 1 | 4 | 4% | i | 1.1
Cn1c(SCCOc2cccc(Cl)c2)nnc1-c1ccncc1 | 90* | 1 | 5 | 32% | i | 1
Cc1cc(OCC(=O)Nc2ccc3c(c2)OCCO3)ccc1Cl | 0 | 0.99 | 9 | 3% | i | 1
COc1ccc2c3c(c(=O)oc2c1OCC(N)=O)CCCC3 | 10 | 1 | 0 | 2% | · | 2.5*
Cc1cc(C)n2cc(CSCc3ccco3)nc2n1 | 0 | 0.98 | 19 | 5% | i | 1.4
CCOC(=O)/C(N=O)=C(\O)C1CCN(C(=O)OCC)CC1 | 0 | 1 | 18 | 6% | i | 1.1
O=C(C1CCCO1)N1CCC(O)(c2ccccc2)CC1 (configuration not stated) | 9 | 1 | 20 | 10% | i | 1
Cn1c(=O)c2c(nc(CN3CCc4ccccc4C3)n2CC(=O)c2ccccc2)n(C)c1=O | 7 | 0.99 | 5 | 4% | i | 1.1
CCc1nc(N2CCCC2)c(C#N)c2c1CCCC2 | 0 | 0.93 | 12 | 4% | i | 1.6
Nc1c(C(=O)OCC2CCCO2)c2nc3ccccc3nc2n1C1CCCC1 (configuration not stated) | 0 | 1.1 | 2 | 1% | · | 3.8*
COC(=O)c1ccc2c(=O)n(Cc3ccc4c(c3)OCO4)c(SCC(=O)N3CCCC3)nc2c1 | 6 | 1 | 16 | 7% | i | 1.1
COc1ccc(Oc2coc3cc(OC(=O)N4CCOCC4)ccc3c2=O)cc1 | 5 | 1.1 | 5 | 3% | i | 1.1
COC(=O)c1c(NC(=O)c2c(C)noc2C)sc2c1CCCCCC2 | 4 | 1.1 | 4 | 4% | · | 3.4*
Cn1c2ccccc2c(=O)n2c(=O)c3ccccc3cc12 | 7 | 1.1 | 12 | 10% | i | 2.4*
COc1cc(NS(C)(=O)=O)c(OC)cc1NC(=O)c1ccccc1 | 3 | 1.1 | 5 | 3% | i | 1.1
CC1=C2C(CCS2(=O)=O)CC2(C1)C(=O)OC(C)(C)OC2=O (configuration not stated) | 8 | 0.98 | 4 | 4% | i | 1.1
c1ccc(Cn2nnc3c(N4CCc5ccccc5C4)ncnc32)cc1 | 5 | 0.97 | 10 | 5% | i | 1.1
COCCn1c(=S)[nH]c2ccc(N(C)C)cc2c1=O | 3 | 1.1 | 13 | 14% | i | 3.8*
CCCCS(=O)(=O)Nc1ccc(Cc2ccncc2)cc1 | 5 | 1 | 7 | 4% | i | 1.1
COCc1cc(C)nc(N2CCOCC2)c1C#N | 3 | 1.1 | 14 | 9% | · | 2.1*
CC(C)(C)NC(=O)CN(C(=O)CS(=O)CC(=O)Nc1ccc(F)cc1)c1ccc(Cl)cc1 (configuration not stated) | 4 | 0.98 | 13 | 3% | i | 0.99
O=C1C2CCCN2C(c2ccc(Cl)cc2)N1c1nccs1 (configuration not stated) | 1 | 0.99 | 9 | 1% | i | 1.1
COc1ccc(C(=O)c2coc3ccc(O)c(CN4CCOCC4)c23)cc1 | 6 | 1 | 1 | 2% | i | 1
